Only a selection was taken, and hits are over-represented in it overall.
14-3-3g Raf: modulators of 14-3-3 gamma protein binding, primary screen, biochemical, fluorescence polarization; 14-3-3 protein gamma (Homo sapiens), P61981; FP, 14-3-3gamma / TMR-pS259-Raf peptide binding; inhibition, % at 40 µM; 160,000 tested, 0.19% active; AID 422, 2006; in the data active = inhibition above about 30%;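 also: 0% = protein plus tracer without compound and 100% = blank with tracer alone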
Target sequence (P61981 whole entry, looked up): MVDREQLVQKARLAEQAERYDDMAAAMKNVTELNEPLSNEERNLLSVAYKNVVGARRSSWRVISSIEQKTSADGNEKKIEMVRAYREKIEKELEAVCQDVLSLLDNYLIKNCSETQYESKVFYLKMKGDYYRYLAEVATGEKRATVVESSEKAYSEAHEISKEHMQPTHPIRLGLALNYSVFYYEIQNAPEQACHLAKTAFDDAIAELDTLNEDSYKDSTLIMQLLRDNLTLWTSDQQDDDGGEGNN
* marks the source's active call; other numbers are inactive results; + = active, no number; ! = a repeat was not active.

SMILES	14-3-3g Raf
Oc1ccc(NCc2cccs2)cc1	52.1*
COc1ccccc1OCCn1c(SC)nc2ccccc21	-7.1
CCOc1ccc(NC(=O)CSc2nc3ccccc3c(=O)n2C2CC2)cc1	-12.9
CC1CCCN(c2cc(NCCCC(=O)O)c3c4c(onc24)-c2ccccc2C3=O)C1 (stereo unspecified)	51.3*
O=C1c2ccc3c4c(ccc(c24)C(=O)N1c1ccccc1)N(c1ccccc1)C3=O	-69.1
CSc1ccccc1N=Cc1nc(-c2ccccc2)oc1O	3.2
O=C(c1cnc(N2CCN(c3ccccn3)CC2)c2ccccc12)N1CCOCC1	3.9
Cc1ccc(C)c(NC(=O)C2(C)CC3c4ccccc4C2c2ccccc23)c1 (stereo unspecified)	2.5
O=C(CCS(=O)(=O)c1ccc(Br)cc1)N1CCN(c2ccccn2)CC1	-15.6
Cc1ccc(NCC(O)Cn2c3c(c4cc(C)ccc42)CCCC3=O)cc1 (stereo unspecified)	1.4
COC(=O)c1c(C)oc2c1cc(NS(=O)(=O)c1ccc3ccccc3c1)c1ccccc12	-15.7
CC(C)CC1CCCC(CC(C)C)N1CCO (stereo unspecified)	-4.5
CC(=O)N(C)c1ccc(N2CCOCC2)c2c1C(=O)c1ccccc1C2=O	-14.8
Cc1ccc(-c2ccccc2)n1-c1ccc(O)c(C(=O)O)c1	-39.0
O=C1c2ccc(Oc3cccc([N+](=O)[O-])c3)cc2C(=O)N1c1ccccc1C(F)(F)F	0.3
O=C(O)c1cccnc1SC1CC(=O)N(c2ccc3c(c2)OCO3)C1=O (stereo unspecified)	-51.3
Oc1ccc(Cl)cc1C=Nc1ccc(-c2nc3cc(Cl)ccc3o2)cc1	84.5*
Cc1c(C(=O)Nc2ccc(S(N)(=O)=O)cc2)cccc1[N+](=O)[O-]	3.8
CCC(=O)Nc1ccc2oc(-c3ccc(Br)c(C)c3)nc2c1	-102.9
Cc1ccc([N+](=O)[O-])cc1S(=O)(=O)N1CCCCC1	5.0
COc1cccc(-c2ccc3c(N)c(C(=O)c4ccc(Cl)cc4)sc3n2)c1	-3.4
Cc1ccc(CSc2nnc3c(n2)OC(c2ccc(C(=O)O)cc2)Nc2ccccc2-3)cc1 (stereo unspecified)	-10.6
CCC(C)OC(=O)C1=C(C)NC2=C(C(=O)CC(c3ccc(OC)cc3)C2)C1c1ccc(OC)c(OC)c1 (stereo unspecified)	-11.4
Cc1ccc(CSc2nnc3c(n2)OC(c2cccc(C)n2)Nc2ccccc2-3)cc1 (stereo unspecified)	31.9*
O=C(Nc1cccc(Cl)c1)c1ccc(F)c(S(=O)(=O)N2CCCc3ccccc32)c1	-8.2
SMILES	14-3-3g Raf
COc1ccc(C(=O)CSc2n[nH]c(-c3ccncc3)n2)cc1C	-8.9
Cc1ccc(-c2csc(NC(=O)CSc3nc(-c4ccccc4)cc(=O)[nH]3)n2)cc1	-5.6
O=C1NCCN1C(=O)Nc1cccc(Cl)c1	1.1
COc1ccc2oc(=O)c(C(=O)C[n+]3ccc(N(C)C)cc3)cc2c1	40.7*
COc1ccc(NC(=O)Cn2ccc3ccccc3c2=O)cc1OC	8.7
CCCCSc1nnc2c(n1)OC(c1cc(OC)c(OC)c(OC)c1)Nc1ccccc1-2 (stereo unspecified)	42.3*
Cc1nnc(C)n1N1C(=O)c2cccc3cccc(c23)C1=O	-6.1
C=CCSc1nnc2c(n1)OC(c1ccc(C)cc1)Nc1ccccc1-2 (stereo unspecified)	32.9*
C=CCc1cccc(/C=N/c2ncn[nH]2)c1O	-2.4
CCCCNC(=O)C1CCN(S(=O)(=O)N2CCCC2)CC1	7.8
COc1cc(OC)cc(N2C(=O)c3cc(N4CCOCC4)c([N+](=O)[O-])cc3C2=O)c1	-8.6
O=C(CCNC(=O)c1ccc(Br)o1)NCc1ccccn1	+!
Cn1c(CNc2ccc(Cl)cc2)nc2ccccc21	-9.0
CCCCNC(=O)c1c(O)c2cccc3c2n(c1=O)CC3	-1.8
CCC(=O)N1c2ccccc2NC2=C(C(=O)CC(c3ccccc3F)C2)C1c1ccc(C)cc1 (stereo unspecified)	-2.6
Fc1ccccc1C1C=C(c2ccc(Br)s2)Nc2nc3ccccc3n21 (stereo unspecified)	-107.1
O=C(NC1CCCc2ccccc21)c1cc2c(=O)oc3ccccc3c2s1 (stereo unspecified)	4.9
CCCSc1nnc2c(n1)OC(c1ccc(Cl)cc1)Nc1ccccc1-2 (stereo unspecified)	-20.4
CCOC(=O)c1sc(NC(=O)c2ccccc2[N+](=O)[O-])nc1-c1ccccc1	-7.6
COc1ccc(NC(=O)c2c(NC(=O)c3ccc(Br)cc3)sc3c2CCC(C)C3)cc1 (stereo unspecified)	-3.9
O=C(CN(Cc1ccccc1)S(=O)(=O)c1ccc(Br)cc1)NCc1ccncc1	-1.8
O=[N+]([O-])c1cc(S(=O)(=O)C(Cl)(Cl)Br)ccc1NC1CCCCC1	-8.2
O=C(CN1CCN(Cc2ccccc2Cl)C1=O)NCc1ccccn1	70.7*
O=C(CN1C(=O)c2ccccc2C1=O)NCc1ccccn1	14.2
CC(C)CCn1c(CN2CCCCC2)nc2c1c(=O)n(C)c(=O)n2C	1.6
SMILES	14-3-3g Raf
CCCOC(=O)C(CC)Sc1ncnc2sc3c(c12)CCC(C)C3 (stereo unspecified)	1.1
CCOC(=O)C(=O)C(C#N)c1ccccc1 (stereo unspecified)	-6.8
O=C(NCc1ccccn1)c1coc2nc3ccccc3nc12	-70.7
Cc1ccc2cc3cc(C(=O)N4CCN(c5ccc(F)cc5)CC4)oc3nc2c1	67.0*
O=C1c2ccccc2-c2ccc(Br)c3cccc1c23	-0.5
O=C(CSc1c2c(nc3ccc(Cl)cc13)CCCC2)N1CCOCC1	-1.2
O=C(O)c1cc(N2Cc3ccccc3C2)ccc1O	80.7*
CCN(CC)c1ccc(CNc2ccc(Br)cn2)cc1	-3.6

Compound activity: PubChem, Emory University Molecular Libraries Screening Center
